From PubChem BioAssay
The source made the active and inactive calls.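 The calls were made as follows: active = growth inhibition above 50% at the single 2 µM test dose, taken to imply half-maximal potency below 2 µM; inactive = the rest.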

Experiment: antimalarial activity against Dd2 strain (AID 2302);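 also: 0% = DMSO untreated growth and 100% = chloroquine plus artemisinin killed control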
Settings: P. falciparum Dd2 in RBCs, LDH growth readout, 72 h; at 2 µM; active compounds read high

Q: Which growth inhibition does the source give for Cn1c2ccccc2c2c3ccccc3c(CNC(CO)(CO)CO)cc21 here?
A: 78% (active)

Q: Which growth inhibition does the source give for COc1ccc(CNCc2ccccc2)cc1-c1cccc(S(=O)(=O)NCCN2CCCC2)c1 here?
A: 36% (inactive)

Q: With CC(=O)Nc1nc(N)c2c(ccc3c2ccn3CC(C)C)n1 as the compound, how does the growth inhibition read?
A: 78% (active)

Q: For c1ccc2[nH]c(-c3ccc(-c4ccc(CN5CCN(c6ccncc6)CC5)cc4)cc3)nc2c1, which growth inhibition is on record?
A: 100% (active)

Q: With O=C(NCc1cccc(CN2CCOCC2)c1)c1cc(Br)cc(N2CCN(c3ccncc3)CC2)c1 as the compound, how does the growth inhibition read?
A: 29% (inactive)

Q: For Cc1[nH]c(C)c(-c2ccc(-c3ccc(Cl)cc3)nc2)c(=O)c1Br, which growth inhibition is on record?
A: 96% (active)

Q: Which growth inhibition does the source give for COCCn1c(-c2cccc(Cl)c2)nn(-c2ccc([N+](=O)[O-])cc2Cl)c1=S here?
A: 99% (active)

Q: Which growth inhibition does the source give for O=C(Cn1c(CCc2cccc(F)c2F)cc(=O)c2ccccc21)N(Cc1ccc(-c2ccc(C(F)(F)F)cc2)cc1)C1CCN(CCO)CC1 here?
A: 84% (active)

Q: Which growth inhibition does the source give for COc1ccccc1NC(=O)CSc1nc2cccnc2n1-c1ccccc1OC here?
A: 91% (active)

Q: For CC(C)N(Cc1cnc(N)c(C#N)n1)c1ccc(Cl)c(Cl)c1, which growth inhibition is on record?
A: 63% (active)

Q: Which growth inhibition does the source give for c1cc(CNc2ncc(-c3ccsc3)c(-c3nccs3)n2)ccn1 here?
A: 81% (active)

Q: With Cc1ccccc1C1CCN(C2CCC(NC(=O)/C=C/c3ccccc3C(F)(F)F)CC2)CC1 (stereo not drawn) as the compound, how does the growth inhibition read?
A: 6% (inactive)

Q: For FC(F)(F)c1ccc2nc(-c3ccc(-c4ccc(CNCC5CCCO5)cc4)cc3)[nH]c2c1 (stereo not drawn), which growth inhibition is on record?
A: 100% (active)
